High-throughput results as filed in PubChem BioAssay.
Shown are actives, neighbours in structure and some others; about 2.5% of the full set was active somewhere.
PKA-R2B activ – activators of human PKA-R2B complex; P22694+P31323; PKA-R2B holoenzyme dissociation, Cy5-IP20 fluorescence polarization; R2B truncated from residue 108, S112A mutant; 0% DMSO only, 100% 113 µM cGMP; activation, % at 11.4 µM; 340,000 tested, 0.079% active;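 active = activation above a cutoff set at the mean over all compounds plus 3 SD, cut at about 18% in these data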;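 note: higher means more holoenzyme dissociation and a rise in polarization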
TMEM16A act – mouse TMEM16A channel activation, primary screen; 340,000 tested, 0.3% active; Q8BHY3; AID 623877; B-score at 10 µM; HEK293 TMEM16A/YFP-H148Q/I152L, iodide quench fluorescence; hits give low values;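 active = fluorescence-ratio B-score plate-corrected deviation score at least 3 library SD below zero, with starting fluorescence score within 5 deviations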;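 note: channel opened by trigger with iodide after compound preincubation; score built on the fluorescence ratio of max minus min over baseline; more negative score means more quench and so TMEM16A activation or potentiation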
Target sequence (Q8BHY3 whole entry, looked up): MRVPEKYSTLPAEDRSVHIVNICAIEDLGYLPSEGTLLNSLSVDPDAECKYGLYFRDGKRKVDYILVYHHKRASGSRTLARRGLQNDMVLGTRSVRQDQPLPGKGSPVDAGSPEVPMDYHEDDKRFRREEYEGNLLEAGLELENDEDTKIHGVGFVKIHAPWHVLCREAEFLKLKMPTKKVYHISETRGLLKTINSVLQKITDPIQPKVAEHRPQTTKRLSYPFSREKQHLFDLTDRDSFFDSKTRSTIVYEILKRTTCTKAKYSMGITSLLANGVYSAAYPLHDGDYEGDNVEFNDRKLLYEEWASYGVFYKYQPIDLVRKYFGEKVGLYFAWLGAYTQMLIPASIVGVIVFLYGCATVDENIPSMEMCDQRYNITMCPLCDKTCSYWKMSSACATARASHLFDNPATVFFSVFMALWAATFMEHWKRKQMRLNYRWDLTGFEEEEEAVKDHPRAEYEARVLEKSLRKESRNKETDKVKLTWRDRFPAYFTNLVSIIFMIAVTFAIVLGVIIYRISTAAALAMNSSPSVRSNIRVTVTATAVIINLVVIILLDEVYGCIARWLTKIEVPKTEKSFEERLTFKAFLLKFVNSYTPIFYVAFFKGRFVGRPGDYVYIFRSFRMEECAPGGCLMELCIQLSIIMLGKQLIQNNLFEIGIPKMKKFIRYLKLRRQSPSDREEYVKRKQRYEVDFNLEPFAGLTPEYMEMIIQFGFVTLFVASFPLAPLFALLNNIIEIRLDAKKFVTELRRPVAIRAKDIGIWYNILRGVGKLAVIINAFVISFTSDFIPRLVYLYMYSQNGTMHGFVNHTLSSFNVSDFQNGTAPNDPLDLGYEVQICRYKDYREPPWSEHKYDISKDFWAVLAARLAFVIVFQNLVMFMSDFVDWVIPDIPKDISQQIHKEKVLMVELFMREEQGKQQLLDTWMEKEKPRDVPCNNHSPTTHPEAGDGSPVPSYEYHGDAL
CHT PAM – allosteric activators of human choline transporter CHT | Q9GZV3 | CHT-expressing cells, membrane potential dye, choline EC20; hits give high values; LV-AA mutant CHT in HEK293 cells | B-score at 10 µM | 310,000 tested, 0.49% active | AID 488977;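 active = initial fluorescence not abnormally high and integrated response B-score, plate-corrected, over 3 SD above library mean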
CHT inh – inhibitors of human choline transporter CHT; Q9GZV3; CHT-expressing cells, membrane potential dye, choline response; hits give low values; B-score at 10 µM; 310,000 tested, 0.86% active; AID 488975;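 active = B-score over 3 SD under the library average, and starting fluorescence ratio not unusually high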;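 note: choline stimulus applied at its EC90 after an EC20 pre-addition; B-score computed on integrated fluorescence ratio after choline addition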
PKA-R1A activ – activates the PKA-R1A holoenzyme complex | activation, % at 11.4 µM | 340,000 tested, 0.083% active | PKA-R1A dissociation, Cy5-IP20 fluorescence polarization; scaled: DMSO 0%, 113 µM cGMP 100% | AID 504707 | P00514+P68181;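 active = percent activation above the mean of all tested compounds plus 3 SD, cut at about 19% in these data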;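 note: higher means more PKAc released from R1A so a rise in polarization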
TMEM16A inh – mouse TMEM16A channel inhibition, primary screen | 310,000 tested, 1.2% active | AID 588511 | normalized B-score (activity score, 25-100; higher = stronger inhibition) at 10 µM | HEK293 TMEM16A/YFP iodide influx fluorescence, ionomycin;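 active = ratio plate-corrected score three or more library SD toward inhibition, starting fluorescence score within five deviations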;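 note: score derived from kinetic fluorescence span divided by baseline fluorescence per well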
CHT activ conf – human CHT activation, confirmatory screen | 2,500 tested, 91% active | CHT-expressing cells, membrane potential dye fluorescence (FDSS); % of choline EC20–EC90 response window; HEK293 expressing CHT LV-AA mutant; choline added at its EC20 | activation, % at 10 µM | AID 504833 | shares compounds with CHT PAM;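 active = primary screen active, with duplicate mean activation above negative control mean plus 3 SD, cut at about 11% in these data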
HEK293 MP dye – activity in parental HEK293 cells lacking CHT; membrane potential dye fluorescence (FDSS); measured after EC20 choline addition; ratio readout change at 10 µM, hits read low; AID 623908; 2,500 tested, 62% active; shares compounds with CHT PAM;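 active = duplicate-averaged ratio beyond 3 SD from buffer wells, up or down, though filed actives are nearly all decreases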
Each line names hits and unclear results; the compound was inactive in the other large screens (follow-up assays come after a bar, where shown).

CCN1CCN(C(=O)c2cc(-c3cccnc3)nc3ccc(Br)cc23)CC1	CHT PAM 6.6 | CHT activ conf 54 | HEK293 MP dye -44
Cc1cc(Nc2ccc(Cl)cc2)nc(NCc2ccccc2)n1	none
Cc1cc(OCC(=O)NCCCn2ccnc2)c2c(C)c(C)c(=O)oc2c1	none | CHT activ conf 41 | HEK293 MP dye -64
CCCCN(CC)CCNC(=S)Nc1ccc2nc(N3CCN(C)CC3)cc(C)c2c1	none | CHT activ conf 34.8 | HEK293 MP dye inactive
COc1ccccc1NC(=O)CCCCCN1C(=O)c2cccc([N+](=O)[O-])c2C1=O	none
O=C(CSc1ccc2nnc(-c3ccccn3)n2n1)N1CCOCC1	none | CHT activ conf 41.6 | HEK293 MP dye -35.8
CCCCCCCCCC[n+]1cccc2c3ccccc3ccc21	none (no result: CHT PAM, CHT inh, TMEM16A inh)
CC[n+]1c(/C=C/N(C)c2ccccc2)oc2ccc(F)cc21	none | CHT activ conf 29.9 | HEK293 MP dye -39.2
CCCN(CCC)C(=O)c1oc2ccccc2c1NC(=O)Cc1cccc(OC)c1	CHT PAM 16 | CHT activ conf 29 | HEK293 MP dye inactive
COc1ccc(N2CCN(C(=O)CCCOc3cc(=O)n(C)c4ccccc34)CC2)cc1	none
CCc1cc(=O)oc2cc(C)cc(OC(C)C(=O)NCCCN3CCOCC3)c12 (configuration not stated)	none | CHT activ conf 43 | HEK293 MP dye -33
CCONc1ncnc2nonc12	none
CCN1CCN(c2ccc(NC(=O)c3cc(S(=O)(=O)N4CCCC4)ccc3Cl)cc2)CC1	none (no result: CHT PAM, CHT inh, TMEM16A inh)
COc1ccc(C=C2CS(=O)(=O)CC(=Cc3ccc(OC)cc3)C2=O)cc1	none (no result: TMEM16A act, CHT PAM, CHT inh, TMEM16A inh)
Cc1cc(OCC(=O)NCCN2CCOCC2)c2c(C)c(C)c(=O)oc2c1	none | CHT activ conf 56 | HEK293 MP dye -54
Fc1ccc(-c2cn(-c3ccccc3)c3[n+]2CCS3)cc1	none | CHT activ conf 51.5 | HEK293 MP dye -41.8
CCn1c2ccccc2c2cc(CNCc3ccc(OC)cc3OC)ccc21	CHT PAM 16, TMEM16A inh 100 | CHT activ conf inactive | HEK293 MP dye inactive
CC(=O)c1cccc(NC(=O)C(C)N(C)CC(=O)Nc2ccc(Cl)cc2)c1 (configuration not stated)	none
COCCNc1nc(SC)nc2sc3c(c12)CCN(C)C3	CHT PAM 7.14 | CHT activ conf 38.3 | HEK293 MP dye -44.4
CCN(Cc1ccncc1)C(=O)c1cc(Br)cc(Br)c1O	none
CCCc1cc(=O)oc2c(C)c(OCC(=O)NCCCn3ccnc3)ccc12	none | CHT activ conf 44 | HEK293 MP dye -44
COc1ccc(CCNC(=O)c2ccc3c(c2)S(=O)(=O)N=C2CCCCCN23)cc1OC	none (no result: TMEM16A act, CHT PAM, CHT inh, TMEM16A inh)
CCCCn1c(=NC(C)=O)c(C#N)cc2c(=O)n3cccc(C)c3nc21	none
COc1ccc(N2CCN(C(=O)CCCCCn3c(=S)[nH]c4ccc(N5CCOCC5)cc4c3=O)CC2)cc1	none (no result: TMEM16A act, CHT PAM, CHT inh, TMEM16A inh)
COCC1CCN(C(=O)c2cc(COc3cccc4cnccc34)on2)CC1	none
Cc1cc(N2CCN(C)CC2)nc2ccc(NC(=S)NC3CC3)cc12	none
CCOC(=O)N1CCN(c2cc(NCCO)c([N+](=O)[O-])c3nonc23)CC1	none | CHT activ conf 38.7 | HEK293 MP dye -32.2
CC1CCN(S(=O)(=O)c2ccc3c(ccn3CCC(=O)N3CCCCC3)c2)CC1	none
CCOCCCn1c(=NC(C)=O)c(C#N)cc2c(=O)n3cccc(C)c3nc21	none (no result: PKA-R2B activ, PKA-R1A activ) | CHT activ conf 43 | HEK293 MP dye -62
CCn1c(/C=N/Nc2ccc(C(=O)O)cc2)nc2ccccc21	CHT PAM 6.32 | CHT activ conf 44.1 | HEK293 MP dye -35.2
CCCN(CCC)CCCNC(=S)Nc1ccc2nc(N3CCN(C)CC3)cc(C)c2c1	none | CHT activ conf 52.0 | HEK293 MP dye -26.7
Cc1sc2nc(CN3CCCC3)nc(NCc3ccncc3)c2c1C	CHT PAM 6.32 | CHT activ conf 32.5 | HEK293 MP dye -34
COc1ccccc1-c1nnc2sc(COc3ccccc3)nn12	none
COC(=O)c1c(NC(=S)Nc2ccc(F)cc2[N+](=O)[O-])sc2c1CCCCC2	none
CC[n+]1c(/C=C/Nc2ccccc2)oc2ccccc21	none | CHT activ conf 41.4 | HEK293 MP dye -35
CC(C)[C@H](NC(=O)[C@@H]1Cc2c([nH]c3ccccc23)C2c3ccccc3C(=O)N21)C(=O)NCC1CCCO1 (some centres not stated)	none
Cc1nnc(SCCn2c(N3CCC(Cc4ccccc4)CC3)nc3c2c(=O)[nH]c(=O)n3C)s1	none (no result: PKA-R2B activ, TMEM16A act, PKA-R1A activ)
O=C(Nc1ccnn1C1CCN(C(=O)Cc2ccccc2F)CC1)C1CC1	none
NS(=O)(=O)c1ccc(CNC(=O)Cc2ccc(S(=O)(=O)N3CCOCC3)s2)cc1	none
c1cnc2c(c1)ccc1cccnc12	CHT PAM 6.6 | CHT activ conf 62 | HEK293 MP dye -105
O=c1[nH]c(CN2CCN(S(=O)(=O)/C=C/c3ccccc3)CC2)nc2cc(Cl)ccc12	none
CCOc1ncccc1C(=O)OCC(=O)Nc1ccc2c(c1)OCCO2	none (no result: CHT PAM, CHT inh, TMEM16A inh)
Cc1cc(C)nc(NC(=O)C(c2ccccc2)c2ccccc2)c1	CHT PAM 6.86 | CHT activ conf 39.9 | HEK293 MP dye -34.7
CN1CCN(c2nc3c(c(=O)[nH]c(=O)n3C)n2CCCSc2ncccn2)CC1	CHT PAM 7.7 | CHT activ conf 46 | HEK293 MP dye -54
CCC(C)c1ccccc1N1CC(C(=O)Nc2ccccc2N2CCCC2)CC1=O (configuration not stated)	none | CHT activ conf 29 | HEK293 MP dye inactive
CSc1nc(NCC(C)C)c2c3c(sc2n1)CN(C)CC3	none
C[C@H](CO)N1C[C@H](C)[C@@H](CN(C)Cc2ccccc2)Oc2ccc(NC(=O)Cn3cnnn3)cc2C1=O	none (no result: TMEM16A act, CHT PAM, CHT inh, TMEM16A inh)
CC(=O)N1CCN(C(=O)c2cc(S(=O)(=O)NCc3ccccc3)ccc2C)CC1	none
CCCCn1c(N2CCC(Cc3ccccc3)CC2)nc2c1c(=O)[nH]c(=O)n2C	none | CHT activ conf 19 | HEK293 MP dye inactive
